# Values quoted from earlier work in PubChem BioAssay AID977611.
# In all, about 3,900 compounds went through this assay and about 3,900 (100%) were called active. Cut-off not given; nearly all actives show Kd up to about 4200 µM. The set was probably picked from earlier hits. Some of the results follow. Bridge positions count the residues as written; N and C are the ends. Square brackets hold non-standard residues; d marks the D form. Peptide text beside a SMILES is read from it. Orn(CH(NH2)2) = NC(N)NCCC[C@H](N)C(=O)O
# Assay: PubChem AID 977611
# Conditions: PDB protein-ligand complexes, literature Kd
compound,measurement,setting,value
O=C1N=C(N=Nc2c(O)[nH]c3ccc(S(O)(O)O)cc23)S/C1=C\c1ccco1,Kd,"protein: NUCLEOCAPSID PROTEIN P7, PDB entry 2m3z",0.27 µM (active)
Oc1ccc2c3c1O[C@H]1c4[nH]c5ccccc5c4C[C@@]4(O)[C@@H](C2)N(CC2CC2)CC[C@]314,Kd,"protein: Soluble cytochrome b562, Delta-type opioid receptor chimeric protein, PDB entry 4n6h",0.00052 µM (active)
H-SSKPDIVG-OH,Kd,"protein: NprR, PDB entry 4gpk",0.03 µM (active)
H-SPSGVFTFG-OH,Kd,"protein: Capsid protein p24, PDB entry 4u0c",49 µM (active)
same,Kd,"protein: Gag polyprotein, PDB entry 4u0d",49 µM (active)
H-KHWVYY-OH,Kd,PDB entry 1abt,1.4 µM (active)
CC(C)[C@H](NC(=O)[C@H](CO[P+](O)(O)O)NC(=O)[C@H](Cc1cnc[nH]1)NC(=O)[C@@H](N)Cc1ccc(O)cc1)C(=O)N[C@H](C(=O)N[C@@H](CCCNC(N)N)C(=O)N[C@@H](Cc1ccc(O)cc1)C(=O)N[C@@H](C)C(=O)O)C(C)C,Kd,"protein: MOB kinase activator 1A, PDB entry 4jiz",2.4 µM (active)
OC[C@H]1O[C@@H](S[C@@H]2O[C@H](CO)[C@H](O)[C@H](O)[C@@H]2O)[C@@H](O)[C@@H](O)[C@H]1O,Kd,"protein: Galectin-3, PDB entry 4jck",4300 µM (active)
OC[C@H]1O[C@@H](S[C@@H]2O[C@H](CO)[C@H](O)[C@H](O)[C@H]2O)[C@H](O)[C@@H](O)[C@H]1O,Kd,"protein: Galectin-3, PDB entry 4jc1",50 µM (active)
O=c1cccc2n1C[C@@H]1CNC[C@H]2C1,Kd,"protein: Aplysia californica acetylcholine-binding protein (AChBP), PDB entry 4AFO",1.64 µM (active)
same,Kd,"protein: Aplysia californica acetylcholine-binding protein (AChBP), PDB entry 4bqt",1.64 µM (active)
O=C1C(=O)N(c2ccc(Cl)c(C(=O)O)c2)[C@@H](c2cc(Br)cs2)/C1=C(\O)c1ccccc1,Kd,"protein: Polymerase cofactor Ebola virus VP35, PDB entry 4ibe",70.6 µM (active)
Cc1ccc(N2C(=O)C(=O)/C(=C(/O)c3ccccc3)[C@@H]2c2cc(Br)cs2)cc1C(=O)O,Kd,"protein: Polymerase cofactor Ebola virus VP35, PDB entry 4ibd",215 µM (active)
O=C(O)[C@H]1C2CCC(CC2)[C@@H]1Nc1nc(-c2c[nH]c3ncc(F)cc23)ncc1F,Kd,"protein: Influenza polymerase basic protein 2 (PB2), PDB entry 4p1u",0.003 µM (active)
Cc1cccc(/C(O)=C2\C(=O)C(=O)N(c3ccc(CC(=O)O)cc3)[C@H]2c2cc(Cl)c3c(c2)OCO3)c1,Kd,"protein: Polymerase cofactor Ebola virus VP35, PDB entry 4ibg",108 µM (active)
O=C(O)Cc1ccc(N2C(=O)C(=O)/C(=C(/O)c3ccccc3Cl)[C@@H]2c2ccccc2Cl)cc1,Kd,"protein: Polymerase cofactor Ebola virus VP35, PDB entry 4ibc",1050 µM (active)
O=C1C(=O)N(c2cccc(C(=O)O)c2)[C@@H](c2cc(Cl)c3c(c2)OCO3)/C1=C(\O)c1cccc(C(F)(F)F)c1,Kd,"protein: Polymerase cofactor Ebola virus VP35, PDB entry 4ibi",73 µM (active)
O=C(O)c1cccc(N2C(=O)C(O)=C(C(=O)c3ccc(Cl)s3)[C@@H]2c2cc(Cl)c3c(c2)OCO3)c1,Kd,"protein: Polymerase cofactor Ebola virus VP35, PDB entry 4ibk",50.4 µM (active)
O=C1C(=O)N(c2cccc(C(=O)O)c2)[C@@H](c2cccc(C(F)(F)F)c2)/C1=C(\O)c1cccc(C(F)(F)F)c1,Kd,"protein: Polymerase cofactor Ebola virus VP35, PDB entry 4ibj",47 µM (active)
CCN1c2cc(N)ccc2-c2ccc(N)cc2[C@H]1c1ccccc1,Kd,"protein: Putative regulatory protein, PDB entry 3vvy",14.6 µM (active)
CO[C@@H]1O[C@@H](C)[C@@H](O)[C@@H](O)[C@@H]1O,Kd,"protein: Ralstonia solanacearum fucose-binding lectin protein, PDB entry 4csd",1.23 µM (active)
Nc1c(O)n(Cc2ccccc2)c(=O)[nH]c1=O,Kd,"protein: Glucose-1-phosphate thymidylyltransferase (RmlA), PDB entry 3zll",0.395 µM (active)
same,Kd,"protein: Glucose-1-phosphate thymidylyltransferase (RmlA), PDB entry 4AS6",0.395 µM (active)
C[C@@H](O)[C@H](NC(=O)[C@@H]1CCCN1C(=O)[C@H](CO[P+](O)(O)O)NC(=O)[C@@H](N)Cc1ccc(O)cc1)C(=O)N[C@@H](CO)C(=O)N1CCC[C@H]1C(=O)O,Kd,"protein: CTD INTERACTING DOMAIN of RNA processing factor SCAF8, PDB entry 3d9n",90 µM (active)
C[C@@H](O)[C@H](NC(=O)[C@@H]1CCCN1C(=O)[C@H](CO)NC(=O)[C@@H](N)Cc1ccc(O)cc1)C(=O)N[C@@H](CO[P+](O)(O)O)C(=O)N1CCC[C@H]1C(=O)N[C@@H](CO)C(=O)O,Kd,"protein: CTD INTERACTING DOMAIN of RNA processing factor SCAF8, PDB entry 3d9m",330 µM (active)
C[C@H](Nc1nc(-c2c[nH]c3ncc(Cl)cc23)ncc1F)C(=O)N(C)C,Kd,"protein: Influenza polymerase basic protein 2 (PB2), PDB entry 4ncm",0.1 µM (active)
CC(C)[C@H](NC(=O)[C@H](Cc1c[nH]c2ccccc12)NC(=O)[C@H](Cc1c[nH]cn1)NC(=O)[C@H](CCCCN)NC(=O)[C@H](Cc1c[nH]c2ccccc12)NC(=O)CNC(=O)[C@H](CCCNC(N)N)NC(=O)[C@@H](N)Cc1ccc(O)cc1)C(=O)N[C@@H](Cc1ccc(O)cc1)C(=O)N[C@@H](Cc1ccc(O)cc1)C(=O)N[C@H](C(=O)N[C@H]1CSSC[C@@H](C(=O)N2CCC[C@H]2C(=O)N[C@@H](CC(=O)O)C(=O)N[C@H](C(=O)N2CCC[C@H]2C(=O)N[C@@H](Cc2ccc(O)cc2)C(=O)O)[C@H](C)O)NC1=O)[C@@H](C)O,Kd,PDB entry 1idg,0.065 µM (active)
CC(C)[C@H](NC(=O)[C@H](Cc1c[nH]c2ccccc12)NC(=O)[C@H](Cc1c[nH]cn1)NC(=O)[C@H](CCCCN)NC(=O)[C@H](Cc1c[nH]c2ccccc12)NC(=O)CNC(=O)[C@H](CCCNC(N)N)NC(=O)[C@@H](N)Cc1ccc(O)cc1)C(=O)N[C@@H](Cc1ccc(O)cc1)C(=O)N[C@@H](Cc1ccc(O)cc1)C(=O)N[C@H](C(=O)N[C@H]1CSSC[C@@H](C(=O)N2CCC[C@H]2C(=O)N[C@@H](CC(=O)O)C(=O)N[C@H](C(=O)N2CCC[C@H]2C(=O)N[C@@H](Cc2ccc(O)cc2)C(=O)O)[C@@H](C)O)NC1=O)[C@@H](C)O (H-Y[Orn(CH(NH2)2)]GWKHWVYYTCCPDTPY-OH; disulfide 12-13),Kd,"protein: Cbtx, PDB entry 1lxh",0.065 µM (active)
C[C@H](CC(=O)O)c1n[nH]c2nc(N)[nH]c(=O)c2c1=O,Kd,"protein: Dihydropteroate Synthase, PDB entry 4d8z",0.51 µM (active)
